Holding throughout (conditions): 25 µM; exposure: 24-48 hpf
The subject of assay [1] is Danio rerio Tg(wt1b:EGFP) embryo, pronephros. In words: glomerular separation, fold change vs DMSO control; higher = glomeruli further apart (abnormal). The gist of the method: (§1)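 Dechorionated Tg(wt1b:EGFP) zebrafish embryos were exposed to 25 μM compound in 0.5% DMSO, HEPES-buffered E3 with 0.003% PTU, from 24 to 48 hpf at 28.5°C. Pronephroi were imaged dorsally in agarose-filled 96-well plates (470 nm, 10 z-slices). On maximum projections, 16 reference points were set manually in Fiji and a macro computed distances and angles. Values more than 2 SD from the feature mean were excluded. Each feature is a fold change relative to the mean of same-day DMSO controls.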

The test system is the same in assay [2]. In words: glomerular width (mean of left and right), fold change vs DMSO control; higher = wider glomerulus. Summed up: as §1
Assay [3] has the same test system. In words: fraction of imaged embryos annotated as normal kidney; higher = less nephrotoxic; extreme values may be limits of the assay. The gist of the method:
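From 24 to 48 hpf at 28.5°C, dechorionated Tg(wt1b:EGFP) zebrafish embryos in 12-well plates were kept in 5 mM HEPES-buffered E3 with 0.003% PTU, 0.5% DMSO and 25 μM compound. Pronephroi were imaged by widefield fluorescence at 470 nm and judged by eye from maximum projections. Reported is the proportion of embryos per treatment in the normal-kidney category.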

Assay [4] has the same test system. Nature of the assay: pronephric angle neck segment to proximal convoluted tubule (mean of left and right), fold change vs DMSO control; higher = larger pronephric angle. Summed up:
as §1

Molecules are shown by their SMILES. Where a name gives a salt, the structure may show the parent alone. ± gives the standard deviation or the standard deviation of the averaged measurements.

In assay [1], `O=C(NCC(O)CO)c1c(I)c(C(=O)NCC(O)CO)c(I)c(N(CCO)C(=O)CO)c1I` (stereo not given) [Ioversol] had a glomerular separation of 0.777 ± 0.33. Besides, the glomerular width in assay [2] stood at 1.07 ± 0.063. Also, in assay [3], the “fraction of imaged embryos annotated as normal kidney” value (from here on “fraction of imaged embryos annotated”) amounted to 0.833. In addition, the “pronephric angle neck segment” value in assay [4] turned out to be 0.9813 ± 0.0048.

In assay [1], `COc1cc(NS(=O)(=O)c2ccc(N)cc2)ncn1` [Sulfamonomethoxine] displayed a glomerular separation of 0.898 ± 0.44. This compound also registered a glomerular width in assay [2] of 0.946 ± 0.055. Besides, the “fraction of imaged embryos annotated” value in assay [3] is 0.833. For the same compound, in assay [4], the “pronephric angle neck segment” value was found to be 0.927 ± 0.096.

Consider `Cc1c(Nc2ncccc2C(=O)O)cccc1C(F)(F)F` [Flunixin meglumine], for which, in assay [1], the glomerular separation is 6.16 ± 1.6. For the same compound, the glomerular width in assay [2] was 0.491 ± 0.031. The “fraction of imaged embryos annotated” value in assay [3] was found to be 0. Further, in assay [4], the “pronephric angle neck segment” value worked out at 1.9787 ± 0.0013.

In assay [1], `Cc1ccc(O)c([C@H](CCN(C(C)C)C(C)C)c2ccccc2)c1` [Tolterodine tartrate] showed a glomerular separation of 1.13 ± 0.42. Also, the glomerular width in assay [2] turned out to be 1.06 ± 0.022. In assay [3], the “fraction of imaged embryos annotated” value was 0.818. Besides, the “pronephric angle neck segment” value in assay [4] was found to be 0.986 ± 0.044.

As to `CC(CCc1ccccc1)NCC(O)c1ccc(O)c(C(N)=O)c1` (stereo not given) [Labetalol hydrochloride], the glomerular separation in assay [1] was 1.04 ± 0.16. The compound further showed a glomerular width in assay [2] of 1.05 ± 0.075. In addition, the “fraction of imaged embryos annotated” value in assay [3] turned out to be 0.917. Also, the “pronephric angle neck segment” value in assay [4] amounted to 1.07 ± 0.069.

In turn, `CC(COc1ccccc1)N(CCCl)Cc1ccccc1` (stereo not given) [Phenoxybenzamine hydrochloride] registered a glomerular separation in assay [1] of 1.05 ± 0.59. For the same compound, in assay [2], the glomerular width is 0.834 ± 0.03. For the same compound, the “fraction of imaged embryos annotated” value in assay [3] stood at 0.583. In assay [4], the “pronephric angle neck segment” value was determined as 1.15 ± 0.036.

With `CN1CCC(=C2c3ccccc3Sc3ccccc32)CC1` [Pimethixene maleate], the glomerular separation in assay [1] was 1.32 ± 0.41. Also, the glomerular width in assay [2] worked out at 1.01 ± 0.021. Besides, in assay [3], the “fraction of imaged embryos annotated” value was 0.917. Also, the “pronephric angle neck segment” value in assay [4] was determined as 1.062 ± 0.0083.

In turn, `O=C1NCCN1CCN1CCC(c2cn(-c3ccc(F)cc3)c3ccc(Cl)cc23)CC1` [Sertindole] came in with a glomerular separation in assay [1] of 1.45 ± 0.59. In assay [2], this compound came in with a glomerular width of 1.08 ± 0.022. In assay [3], the “fraction of imaged embryos annotated” value was 0.833. In assay [4], the “pronephric angle neck segment” value was found to be 0.949 ± 0.071.

In assay [1], `C[C@H]1C[C@@H]2[C@H]([C@@H](O)C[C@@]3(C)[C@H]2CC[C@]3(O)C(=O)CO)[C@@]2(C)C=CC(=O)C=C12` [Methylprednisolone, 6-alpha] had a glomerular separation of 1.11 ± 0.4. The glomerular width in assay [2] was found to be 1.21 ± 0.11. Moreover, the “fraction of imaged embryos annotated” value in assay [3] worked out at 0.833. Besides, the “pronephric angle neck segment” value in assay [4] was 1.06 ± 0.088.

Compound `CN[C@@H]1[C@H](O[C@H]2[C@H](O[C@H]3[C@H](O)[C@@H](O)[C@H](NC(=N)N)[C@@H](O)[C@@H]3NC(=N)N)O[C@@H](C)[C@]2(O)CO)O[C@@H](CO)[C@H](O)[C@H]1O` [Dihydrostreptomycin sulfate] showed a glomerular separation in assay [1] of 0.844 ± 0.18. Moreover, the glomerular width in assay [2] worked out at 1.0469 ± 0.00096. Moreover, the “fraction of imaged embryos annotated” value in assay [3] came out at 0.667. In assay [4], the “pronephric angle neck segment” value worked out at 0.975 ± 0.048.

Values taken from the supplement of paper PMC7366291.
